# Records with an inconclusive call do not appear. Calls of active or inactive are those of the source. Calls come from the whole dose curve; as a rule, active = well fitted inhibition curve with a large enough effect; inconclusive = small, poorly fitted or top-dose-only effect; inactive = no such curve, though single readings can be large or run the other way.
# System: Zika virus NS2B-NS3 protease (unlinked complex)
# Test: Primary screen GU Rhodamine qHTS for Zika virus inhibitors: Unlinked NS2B-NS3 protease assay (AID 1347159); note: nearly all actives have a fitted effect of over 60% in size
# Settings: Recombinant ZIKV NS2B-NS3 protease, Rhodamine110 substrate fluorescence; series mostly up to 107 µM; activity change, negative = inhibition: at the top concentration
# Outline: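 Unlinked NS2B/NS3, 25 nM; Rhod110 peptide, 1.5 microM; compounds, up to 114 microM. Reaction run 15 min at RT in 10 mM Tris-HCl pH 8.0, 0.01% Tween 20; kinetic fluorescence change fitted with a 4-parameter Hill model.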
# % is set by controls: 0 for no effect and ±100 for the full control effect.
row,Structure (SMILES),"activity change, negative = inhibition"
1,CN1C(=O)c2ccccc2-n2c(nc3ccccc3c2=O)/C1=C/c1ccccc1,-10.7% (inactive)
2,COc1cc(C)c(C(=O)O[C@H]2[C@@H](O)[C@H](n3ccc(=O)[nH]c3=O)O[C@@H]2CO)c(OC)c1,23.6% [at 57.1 µM] (inactive)
3,C=C1CC2C3(C)C(O)CC(=O)C(C)(C)C3C(OC(C)=O)C(OC(C)=O)C2(C)C2C(=O)OC(C)(C(=O)OC)C(=O)C12C (stereo not given),5.45% [at 57.1 µM] (inactive)
4,COc1cc(/C=C/CO)ccc1O[C@@H]1O[C@H](CO)[C@@H](O)[C@H](O)[C@H]1O,4.81% (inactive)
5,COCC(=O)N1CCc2cc(-c3csc(NC(=O)c4cc(OC)cc(OC)c4)n3)ccc21,286% (inactive)
6,CC1=C(C)C(=O)OC(C(C)(O)C2CCC3C4CC=C5CC(OC6OC(COC7OC(CO)C(O)C(O)C7O)C(O)C(O)C6O)CC(O)C5(C)C4CCC32C)C1 (stereo not given),8.69% [at 32.5 µM] (inactive)
7,CC1=CC[C@]2(C(=O)O[C@@H]3O[C@H](CO[C@@H]4O[C@H](CO)[C@@H](O[C@@H]5O[C@@H](C)[C@H](O)[C@@H](O)[C@H]5O)[C@H](O)[C@H]4O)[C@@H](O)[C@H](O)[C@H]3O)CC[C@]3(C)C(CCC4[C@@]5(C)C[C@@H](O)[C@H](O)[C@@](C)(CO)C5CC[C@]43C)C2C1C (stereo not given in full),2.12% [at 32.5 µM] (inactive)
8,CC12CCC3c4ccc(O)cc4CCC3C1CCC2OC1OC(C(=O)O)C(O)C(O)C1O (stereo not given),18% (inactive)
9,C=CC(C)(C)C12CC3C(=O)NC(Cc4cnc[nH]4)C(=O)N3C1Nc1ccccc12 (stereo not given),-2.77% (inactive)
10,CC(C)c1nc(N(C)S(C)(=O)=O)nc(-c2ccc(F)cc2)c1/C=C/[C@@H](O)C[C@@H](O)CC(=O)O,0% (inactive)

# From PubChem BioAssay (NCATS)
